Consider nine compounds from PubChem BioAssay.

Assay [1] in a line: small molecules captured by biotinylated probe aFSTL3 – biochemical, small-molecule microarray, fluorescence 635/667, stem cell growth factor project, primary screen (AID 1064).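 Also: measures binding of the biotinylated anti-FSTL3 antibody to printed compounds.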 Particulars: higher = more signal.
Assay [2] in a line: binders from COS7 lysate, DM2A8 probe, primary screen, torsin A project, cell lysate, small-molecule microarray, fluorescence 635/667 (AID 1065). Particulars: higher = more signal, COS7 lysate expressing mutant human TOR1A.
A short description of assay [3]: small molecules captured by biotinylated probe aFGF2 – biochemical, small-molecule microarray, fluorescence 635/667, stem cell growth factor project, primary screen (AID 1067).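 Also: measures binding of biotinylated aFGF2 protein to printed compounds on slides; z-score merges feature fluorescence and signal-to-noise across triplicate slides.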 Conditions: higher = more signal.
Assay [4] in a line: small molecules captured by biotinylated probe aFGF10 – biochemical, small-molecule microarray, fluorescence 635/667, stem cell growth factor project, primary screen (AID 1071).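 Also: score merges 667 nm spot intensity and signal to noise from triplicate slides.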 Particulars: higher = more signal.
For assay [5], the target named is Neurogenic locus notch homolog protein 2 (Homo sapiens) (UniProt Q04721). The assay can be described thus: small molecules binding Notch2 protein – biochemical, small-molecule microarray, 635 nm fluorescence, stem cell growth factors, primary screen (AID 1073). Particulars: higher = more signal.
Assay [6] addresses Pro-neuregulin-1, membrane-bound isoform (Homo sapiens) (UniProt Q02297). The experiment in a line: small molecules binding neuregulin-1 protein – biochemical, small-molecule microarray, fluorescence 635/667, psychiatric disease protein project, primary screen (AID 1075).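 Also: score combines 667 nm spot fluorescence with signal to noise.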 Particulars: NRG1 binding, 635 nm fluorescence, higher = more signal.
The test system of assay [7] is Neuregulin-1 EGF-like domain. The assay can be described thus: small molecules binding NRG1 EGF domain – biochemical, small-molecule microarray, 635 nm fluorescence, primary screen (AID 1081).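 Also: binding of the protein to compounds printed on small-molecule microarray slides.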 Particulars: higher = more signal.
Assay [8] is described as follows: FRG1 expression reporter modulators in myotubes – cell-based, C2C12 myotubes, firefly/Renilla luciferase, luminescence, FRG1 inhibition for FSHD, primary screen (AID 1084). Conditions: FRG1 promoter luciferase, higher = more signal, called active from +8 up or from −8 down.
Assay [9] is described as follows: small molecules captured by biotinylated probe aFST – biochemical, small-molecule microarray, fluorescence 635/667, stem cell growth factor project, primary screen (AID 1086).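 Also: score merges 667 nm fluorescence with signal-to-noise of each printed compound spot.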 Particulars: higher = more signal.
The nature of assay [10]: binders of probe aHhip on microarray, primary screen, stem cell growth factor project, biochemical, small-molecule microarray, fluorescence 635/667 (AID 1087).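 Also: score merges spot fluorescence at 667nm with spot signal to noise ratio.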 Particulars: higher = more signal.
Assay [11] concerns PRMT1 (protein arginine N-methyltransferase 1). The assay can be described thus: small molecules binding arginine methyltransferase PRMT1 – biochemical, small-molecule microarray, 635 nm fluorescence, primary screen (AID 1088).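 Also: binding of Prmt1 protein to compounds spotted on small-molecule microarray slides.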 Conditions: higher = more signal.
Assay [12] can be described thus: growth effects on S. cerevisiae YJM789 – YJM789 clinical isolate, OD600, 24 h, basal, primary screen (AID 1089).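 Also: growth of clinical yeast isolate S. cerevisiae YJM 789 seeded 1000 cells per well; test concentration not given here.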 Particulars: higher = more signal, called active from +8 up or from −8 down.
The nature of assay [13]: S. pombe growth modifiers, basal conditions – strain 972, OD600, 24 h, no modulator, primary screen (AID 1090).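 Also: basal condition with compound alone and no growth modifier present; test concentration not given here.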 Particulars: S. pombe 972 growth, higher = more signal, called active from +8 up or from −8 down.
The nature of assay [14]: budding yeast growth modifiers under rapamycin – strain BY4716, OD600, 96 h, primary screen (AID 1091). Also: test concentration not given here. Conditions: S. cerevisiae BY4716 + rapamycin, higher = more signal, called active from +8 up or from −8 down.
The target of assay [15] is Torsin-1A-interacting protein 2 (Homo sapiens) (UniProt Q8NFQ8). The experiment in a line: small molecules binding lysate-expressed LULL1 – cell lysate, human LULL1 lysate, 635/667 nm fluorescence, primary screen (AID 1092).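 Also: probe is lysate of COS7 cells overexpressing human LULL1; score merges per-feature 667 nm fluorescence with signal-to-noise.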 Conditions: small-molecule microarray, hLULL1 lysate binding, 635 nm fluorescence; higher = more signal.
The nature of assay [16]: optical density change of DRC41 E. coli – strain DRC41, OD650, 24 h, E. coli filamentation project, primary screen (AID 1093).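 Also: MC1000 strain lacking acrAB efflux and sulA so SOS filamentation is blocked; test concentration not given here.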 Particulars: E. coli DRC41 growth, higher = more signal, called active from +8 up or from −8 down.
Assay [17] can be described thus: probe aLefty2 binding to arrayed compounds – biochemical, biotinylated probe, 635/667 nm fluorescence, primary screen (AID 1094).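 Also: score merges spot fluorescence near 667 nm with spot signal-to-noise ratio.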 Particulars: small-molecule microarray, higher = more signal.
For assay [18], the system named is Noggin (protein binding on small-molecule microarray). The experiment in a line: small molecules binding Noggin protein – biochemical, 635/667 nm fluorescence, primary screen (AID 1095).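 Also: score merges 667 nm feature fluorescence with signal to noise over triplicate slides.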 Conditions: 635 nm fluorescence, higher = more signal.
The target in assay [19] is Neurogenic locus notch homolog protein 3 (Homo sapiens) (UniProt Q9UM47). The assay can be described thus: small molecules binding NOTCH3 protein – biochemical, 635/667 nm fluorescence, primary screen (AID 1096). Particulars: small-molecule microarray, 635 nm fluorescence, higher = more signal.
Assay [20] in a line: probe aEGFR binding to arrayed compounds – biochemical, biotinylated probe, 635/667 nm fluorescence, primary screen (AID 1097).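 Also: probe is a biotinylated anti-EGFR antibody binding compounds printed on slides; score combines fluorescence near 667 nm and signal to noise of each spot.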 Conditions: small-molecule microarray, higher = more signal.

Calls of active or inactive are those of the source.

Chain of Neurogenic locus notch homolog protein 2 (Homo sapiens) (Q04721 whole entry, looked up, canonical isoform): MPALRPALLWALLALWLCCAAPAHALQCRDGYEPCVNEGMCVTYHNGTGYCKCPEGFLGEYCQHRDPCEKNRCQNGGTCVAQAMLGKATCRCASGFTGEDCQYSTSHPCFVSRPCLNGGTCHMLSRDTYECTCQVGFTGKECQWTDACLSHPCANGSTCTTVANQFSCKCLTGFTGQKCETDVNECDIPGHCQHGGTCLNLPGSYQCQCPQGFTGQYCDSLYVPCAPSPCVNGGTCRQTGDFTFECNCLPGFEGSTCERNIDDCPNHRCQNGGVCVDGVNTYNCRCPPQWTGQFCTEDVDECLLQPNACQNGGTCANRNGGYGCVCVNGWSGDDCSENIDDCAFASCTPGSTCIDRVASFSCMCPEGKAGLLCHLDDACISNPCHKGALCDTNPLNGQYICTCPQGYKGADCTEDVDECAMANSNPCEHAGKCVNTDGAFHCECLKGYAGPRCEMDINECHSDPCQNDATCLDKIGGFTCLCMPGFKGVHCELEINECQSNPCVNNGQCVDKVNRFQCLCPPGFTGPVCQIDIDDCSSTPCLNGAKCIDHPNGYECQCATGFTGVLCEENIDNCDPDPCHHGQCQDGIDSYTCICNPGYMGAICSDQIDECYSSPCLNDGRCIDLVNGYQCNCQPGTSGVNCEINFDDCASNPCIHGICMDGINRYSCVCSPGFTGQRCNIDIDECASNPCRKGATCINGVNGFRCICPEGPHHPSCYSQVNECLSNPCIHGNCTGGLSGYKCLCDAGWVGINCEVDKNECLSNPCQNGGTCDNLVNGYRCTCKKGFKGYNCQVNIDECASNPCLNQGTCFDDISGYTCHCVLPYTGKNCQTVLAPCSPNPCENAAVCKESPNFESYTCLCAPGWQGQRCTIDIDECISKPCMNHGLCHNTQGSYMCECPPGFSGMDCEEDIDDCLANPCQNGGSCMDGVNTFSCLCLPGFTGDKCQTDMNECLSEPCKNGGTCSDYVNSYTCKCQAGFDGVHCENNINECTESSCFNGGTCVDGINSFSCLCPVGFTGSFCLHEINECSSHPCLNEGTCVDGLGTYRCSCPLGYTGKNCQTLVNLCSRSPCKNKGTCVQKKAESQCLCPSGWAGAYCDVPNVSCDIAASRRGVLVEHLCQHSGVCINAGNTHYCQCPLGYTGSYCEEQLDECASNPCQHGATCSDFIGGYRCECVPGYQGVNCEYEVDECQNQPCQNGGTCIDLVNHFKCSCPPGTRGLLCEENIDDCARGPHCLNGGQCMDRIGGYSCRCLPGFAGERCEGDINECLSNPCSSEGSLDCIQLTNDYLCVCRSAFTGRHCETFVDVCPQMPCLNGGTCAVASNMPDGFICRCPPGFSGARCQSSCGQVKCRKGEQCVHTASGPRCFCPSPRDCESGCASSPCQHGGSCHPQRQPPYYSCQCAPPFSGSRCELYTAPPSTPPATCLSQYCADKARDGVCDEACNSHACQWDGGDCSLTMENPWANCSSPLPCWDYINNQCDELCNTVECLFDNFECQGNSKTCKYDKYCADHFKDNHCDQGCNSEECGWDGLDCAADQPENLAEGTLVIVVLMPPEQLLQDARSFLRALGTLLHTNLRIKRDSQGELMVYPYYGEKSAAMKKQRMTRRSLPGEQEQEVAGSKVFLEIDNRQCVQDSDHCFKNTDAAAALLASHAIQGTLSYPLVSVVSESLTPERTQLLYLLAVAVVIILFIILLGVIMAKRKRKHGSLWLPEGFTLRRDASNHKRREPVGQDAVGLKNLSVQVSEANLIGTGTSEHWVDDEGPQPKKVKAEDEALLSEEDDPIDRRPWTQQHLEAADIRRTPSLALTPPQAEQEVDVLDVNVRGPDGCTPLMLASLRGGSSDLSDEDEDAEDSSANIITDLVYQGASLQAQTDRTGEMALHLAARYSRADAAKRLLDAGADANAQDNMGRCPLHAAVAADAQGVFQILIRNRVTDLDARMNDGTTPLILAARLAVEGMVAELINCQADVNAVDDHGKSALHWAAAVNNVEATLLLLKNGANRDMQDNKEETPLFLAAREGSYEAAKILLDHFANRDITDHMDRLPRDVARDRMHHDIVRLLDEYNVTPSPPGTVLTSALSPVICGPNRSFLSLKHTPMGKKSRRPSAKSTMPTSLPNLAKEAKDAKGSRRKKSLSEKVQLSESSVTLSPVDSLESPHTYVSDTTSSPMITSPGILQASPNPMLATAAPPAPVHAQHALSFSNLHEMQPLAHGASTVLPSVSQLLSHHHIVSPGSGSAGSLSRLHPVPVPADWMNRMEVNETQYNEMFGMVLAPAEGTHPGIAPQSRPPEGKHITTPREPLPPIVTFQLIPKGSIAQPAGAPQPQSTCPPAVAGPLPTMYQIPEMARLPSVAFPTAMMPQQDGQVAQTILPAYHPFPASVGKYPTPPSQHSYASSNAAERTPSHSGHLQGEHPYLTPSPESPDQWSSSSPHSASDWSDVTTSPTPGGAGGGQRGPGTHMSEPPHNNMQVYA
Chain of Torsin-1A-interacting protein 2 (Homo sapiens) (Q8NFQ8 whole entry, looked up): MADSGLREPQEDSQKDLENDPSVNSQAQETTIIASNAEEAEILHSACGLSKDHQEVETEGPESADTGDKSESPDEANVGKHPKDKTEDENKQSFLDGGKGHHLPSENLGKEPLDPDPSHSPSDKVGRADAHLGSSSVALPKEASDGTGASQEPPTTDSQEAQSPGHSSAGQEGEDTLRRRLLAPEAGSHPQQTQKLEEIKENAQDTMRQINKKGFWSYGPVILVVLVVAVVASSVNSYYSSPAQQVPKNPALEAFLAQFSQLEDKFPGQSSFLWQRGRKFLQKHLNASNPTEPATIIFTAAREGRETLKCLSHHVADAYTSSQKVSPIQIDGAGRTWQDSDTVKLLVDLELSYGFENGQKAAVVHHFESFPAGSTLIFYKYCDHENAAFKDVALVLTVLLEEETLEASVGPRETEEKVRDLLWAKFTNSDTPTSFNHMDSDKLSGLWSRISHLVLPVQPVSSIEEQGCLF
Chain of Pro-neuregulin-1, membrane-bound isoform (Homo sapiens) (Q02297 whole entry, looked up, the tested form may be a part, canonical isoform): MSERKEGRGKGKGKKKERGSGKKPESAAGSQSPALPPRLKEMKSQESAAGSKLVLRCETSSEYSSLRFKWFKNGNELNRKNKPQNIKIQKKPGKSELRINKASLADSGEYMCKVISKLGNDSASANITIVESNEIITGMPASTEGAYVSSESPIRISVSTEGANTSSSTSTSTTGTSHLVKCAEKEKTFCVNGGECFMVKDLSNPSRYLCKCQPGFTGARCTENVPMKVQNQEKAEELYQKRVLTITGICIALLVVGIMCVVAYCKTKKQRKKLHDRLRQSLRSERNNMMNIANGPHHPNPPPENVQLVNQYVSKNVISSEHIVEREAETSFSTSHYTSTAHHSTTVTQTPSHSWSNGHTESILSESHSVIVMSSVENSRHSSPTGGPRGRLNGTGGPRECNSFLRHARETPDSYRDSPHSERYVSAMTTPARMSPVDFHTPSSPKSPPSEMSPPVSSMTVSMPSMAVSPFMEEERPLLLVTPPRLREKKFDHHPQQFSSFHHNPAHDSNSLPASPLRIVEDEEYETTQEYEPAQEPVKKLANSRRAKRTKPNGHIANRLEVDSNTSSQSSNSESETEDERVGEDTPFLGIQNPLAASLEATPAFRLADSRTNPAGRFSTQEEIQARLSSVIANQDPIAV

Consider `O=C1C2C=CC(C(O)c3ccc(-c4ccccc4)s3)N(Nc3ccccc3)C2C(=O)N1c1ccccc1` (stereo not given), for which the composite z-score in assay [1] is -0.288; in [2], -0.109; in [3] it was 0.198; in [4], 0.44; in [5] it was 1.61; in assay [6], 2. For the same compound, the composite z-score was 1.33 in assay [7]; 1.62 in assay [9]; -0.0618 in assay [10]; 1.26 in assay [11]; 4.34 in assay [15]; 0.0711 in assay [17]. For the same compound, the composite z-score in [18] was 0.182; in assay [19] it was 1.11; in assay [20] it was -0.0565. The z-score was -2.89 (inactive) in assay [8]; -0.307 (inactive) in assay [12]; 1.63 (inactive) in [13]; 0.355 (inactive) in assay [14]; -0.579 (inactive) in assay [16].
Take `Cc1ccc(S[C@]2(C(=O)O)CC(=O)N(C(C)C)[C@@H]2c2ccc(CO)cc2)cc1`: the composite z-score is 0.125 in assay [1]; 0.552 in [2]; -0.172 in [3]; -0.0563 in assay [4]; -0.445 in assay [5]; -0.226 in [6]. Also, the composite z-score in assay [7] is 0.751; in assay [9], -0.735; in assay [10], -0.189; in assay [11], 1.21; in assay [15] it was -0.634; in assay [17], -0.0719. Besides, the composite z-score in assay [18] was 0.306; in assay [19] it was -0.229; in [20], -0.134. Moreover, the z-score is -0.175 (inactive) in assay [8]; -1.54 (inactive) in assay [12]; -0.916 (inactive) in assay [13]; -0.963 (inactive) in assay [14]; 1.66 (inactive) in [16].
On to `CCCC(=O)N(CCc1c[nH]c2ccccc12)[C@@H]1CC(C(=O)NCCO)=C[C@H](Oc2c(I)cc(CO)cc2OC)[C@H]1O`, for which the composite z-score was -0.279 in assay [1]; 0.809 in [2]; -0.0692 in assay [3]; 0.187 in assay [4]; -0.11 in [5]; -0.0724 in assay [6]. Besides, the composite z-score in [7] was 0.315; in assay [9] it was -0.0945; in assay [10], -0.214; in assay [11], 0.234; in assay [15] it was 1.42; in assay [17] it was -0.157. Further, the values for the composite z-score in assay [18], in assay [19] and in assay [20] were 0.259, -0.0693 and -0.0708, respectively. The z-score in assay [8] is -0.667 (inactive); in [12], 0.5 (inactive); in assay [13], -0.713 (inactive); in assay [14], -0.241 (inactive); in assay [16] it was 1.55 (inactive).
As to `CCOC(=O)C1=CC[C@H]2C(=O)N(c3ccccc3)C(=O)[C@@H]12`, the composite z-score was -0.368 in [1]; 0.606 in [2]; 0.05 in assay [3]; 1.07 in [4]; 1.61 in [5]; 1.37 in assay [6]. The composite z-score in assay [7] was 1.32; in assay [9], 0.743; in assay [10] it was -0.0237; in [11], 1.48; in assay [15], 3.4; in assay [17], 0.157. For the same compound, the values for the composite z-score in [18], in [19] and in assay [20] were 0.436, 1.07 and 0.08, respectively. The z-score in assay [8] was -0.775 (inactive); in [12] it was 0.296 (inactive); in assay [13], -0.0087 (inactive); in [14] it was -0.487 (inactive); in assay [16], -0.981 (inactive).
Consider `O=C1C2C=CC(C(O)COCc3ccccc3)N(Nc3ccc([N+](=O)[O-])cc3)C2C(=O)N1c1ccccc1` (stereo not given), for which the composite z-score in assay [1] is 0.0903; in [2] it was -0.58; in assay [3], -0.0004; in assay [4] it was 1.14; in assay [5] it was 1.57; in assay [6] it was 0.661. Moreover, the composite z-score in assay [7] is 1.32; in [9], 1.44; in [10], -0.145; in assay [11], 1.46; in assay [15] it was 2.83; in assay [17] it was 0.168. The figures for the composite z-score in assay [18], in assay [19] and in assay [20] were 0.661, 1.09 and -0.0072, respectively. The z-score in [8] was 0.123 (inactive); in [12], -0.464 (inactive); in assay [13], 1.12 (inactive); in assay [14], 2.16 (inactive); in assay [16] it was 0.547 (inactive).
In the case of `CN(C)CCCC[C@@H]1NC(=O)[C@H]2C[C@@H](C(=O)NCCCCCN)[C@@H](c3cccc(OCCO)c3)N2C1=O`, the composite z-score in [1] is 1.88; in [2], 2.19; in assay [3] it was 0.269; in assay [4], 0.558; in [5], 1.12; in assay [6] it was 2.28. Besides, the composite z-score worked out at 1.3 in [7]; 1.75 in assay [9]; 1.16 in assay [10]; 1.54 in [11]; 2.26 in [15]; 0.801 in [17]. Also, the composite z-score in assay [18] is 1.38; in assay [19], 0.339; in [20], 0.374. Further, the z-score in assay [8] is -0.0269 (inactive); in assay [12] it was -0.717 (inactive); in assay [13], -5.79 (inactive); in [14], -0.503 (inactive); in assay [16], 1.04 (inactive).
With `COCC(=C=CC[C@H](O)c1ccccc1OCCO)CCO`, the composite z-score in assay [1] is -0.2; in assay [2], 0.32; in assay [3], -0.0747; in [4], 0.225; in assay [5] it was -0.626; in assay [6] it was 1.24. Moreover, the composite z-score is 0.857 in assay [7]; -0.0019 in assay [9]; 0.0373 in [10]; 0.43 in assay [11]; 1.8 in assay [15]; 0.0041 in [17]. The composite z-score in assay [18] is 0.698; in [19], 0.318; in assay [20], -0.1. Further, the z-score is 0.212 (inactive) in [8]; -0.594 (inactive) in assay [12]; -0.5 (inactive) in assay [13]; -0.127 (inactive) in assay [14]; 0.309 (inactive) in assay [16].
On to `CC=CC(O)C1C=CC2C(=O)N(C)C(=O)C2N1N(c1ccccc1)c1ccccc1` (stereo not given), for which the composite z-score in assay [1] was -0.108; in assay [2], 0.273; in [3], -0.0567; in assay [4], 0.367; in [5], 1.44; in assay [6] it was 0.837. Also, the composite z-score in assay [7] was 1.12; in assay [9], -0.132; in assay [10] it was -0.201; in assay [11], 0.344; in [15] it was -0.472; in [17], 0.0973. For the same compound, the composite z-score in assay [18] is -0.0867; in [19], 0.0161; in assay [20], 0.248. The z-score is 0.621 (inactive) in assay [8]; 0.586 (inactive) in assay [12]; 1.91 (inactive) in [13]; 1.29 (inactive) in assay [14]; -0.357 (inactive) in [16].
Regarding `CN1C(=O)C2C=CC(C(O)C=Cc3ccc([N+](=O)[O-])cc3)N(Nc3ccccc3)C2C1=O` (stereo not given), the composite z-score in assay [1] was -0.283; in [2] it was 0.617; in assay [3], 0.0411; in [4], 0.497; in assay [5] it was 1.25; in assay [6] it was 1.59. The composite z-score is 1.35 in assay [7]; 0.998 in assay [9]; -0.132 in [10]; 1.51 in [11]; 1.62 in assay [15]; 0.0849 in assay [17]. Further, the values for the composite z-score in assay [18], in [19] and in assay [20] were 0.577, 1.12 and -0.0372, respectively. Moreover, the z-score in assay [8] is 2.12 (inactive); in assay [12] it was -0.131 (inactive); in assay [13], -1.18 (inactive); in [14], -0.656 (inactive); in [16] it was -1.35 (inactive).
